# Myeloid diff 2: compounds promoting myeloid differentiation | 360,000 tested, 1% active | ER-HoxA9 myeloid progenitors, lysozyme-GFP differentiation, flow cytometry | AID 624256 | calls only at 10 µM;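 active = normalized GFP-positive differentiation at or above the plate's own cutoff, the solvent-only control mean plus 3 SD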;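 also: cells exposed to compound for four days before flow analysis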
# SKN-1 block: inhibitors of C. elegans SKN-1; C. elegans VP596 Pgst-4::GFP/RFP ratio, acrylamide-induced, 24 h; inhibition, % at 21.8 µM; 360,000 tested, 0.49% active; AID 624304;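 active = interference check ratio from 0.5 to 1.5 plus GFP to RFP signal ratio inhibition reaching or exceeding a fixed threshold, cut at about 30% in these data, passing the limit was not always enough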
# ATG4B inh: inhibitors of human ATG4B cysteine protease | Q9Y4P1 | ATG4B cleavage of LC3-PLA2, NBD-HPC fluorescence, 1 h | inhibition, % at 8.33 µM | 340,000 tested, 0.51% active | AID 504462; in the data active = inhibition above about 40%
# Target sequence (Q9Y4P1 whole entry, looked up): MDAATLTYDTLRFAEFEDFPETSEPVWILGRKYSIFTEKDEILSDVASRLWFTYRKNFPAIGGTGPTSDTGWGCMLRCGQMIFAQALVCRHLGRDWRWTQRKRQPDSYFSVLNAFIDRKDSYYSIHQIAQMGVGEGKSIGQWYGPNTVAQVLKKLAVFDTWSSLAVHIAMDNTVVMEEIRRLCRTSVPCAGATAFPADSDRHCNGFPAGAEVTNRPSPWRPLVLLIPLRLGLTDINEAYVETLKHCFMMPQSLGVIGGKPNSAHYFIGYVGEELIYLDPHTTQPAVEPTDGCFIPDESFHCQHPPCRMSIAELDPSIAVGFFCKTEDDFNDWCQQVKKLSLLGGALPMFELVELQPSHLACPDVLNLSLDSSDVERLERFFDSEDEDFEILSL
# CHRM1 agonist: activates human CHRM1 receptor | CHO-K1 hM1, Fluo-8 calcium fluorescence, agonist mode; 0% DMSO, 100% acetylcholine EC100 | 360,000 tested, 0.33% active | P11229 | activation, % at 3 µM;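 active = activation above the run's mean compound activation plus 3 SD, cut at about 16% in these data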;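 also: peak over basal fluorescence ratio within a 140 s kinetic read after compound addition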
# M1 antag: human CHRM1 antagonism; inhibition, % at 3 µM; P11229; 360,000 tested, 1.3% active; CHO-K1 hM1, Fluo-8 calcium fluorescence, ACh EC80 antagonist;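 active = percent inhibition above its own plate's cutoff, namely the mean of that plate's compound wells plus 3 SD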;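 also: peak over basal fluorescence ratio during 140 s after agonist addition; 0% = ACh EC80 plus DMSO and 100% = DMSO alone without agonist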
# CHRM1 PAM: human CHRM1 positive allosteric modulation | CHO-K1 hM1, Fluo-8 calcium fluorescence, ACh EC20; 0% = ACh EC20, 100% = maximal ACh | activation, % at 3 µM | AID 588819 | 360,000 tested, 0.088% active | P11229; in the data active = activation above about 19%, passing the limit was not always enough
# * hit, by the source's call; i = inactive; · = no result given; + = active, no number; ! = a repeat was not active. An excerpt weighted towards active compounds, which were near 3.5% of everything screened.
SMILES,Myeloid diff 2,SKN-1 block,ATG4B inh,CHRM1 agonist,M1 antag,CHRM1 PAM
CCOC(=O)c1c(/N=C/C2=C(O)CCCC2=O)sc2c1CCCC2,i,4,26,-8,6,0
Cn1c(Cc2c[nH]c3ccccc23)n[nH]c1=S,i,44*,5,-3,2,1
CC(C)Sc1nc(-c2cccs2)nc2cc(Cl)ccc12,i,1,·,·,·,·
CC[C@]12c3[nH]c4cc(-c5ccco5)ccc4c3CCN1C(=O)[C@@H](CC(=O)NCCc1ccccn1)C[C@@H]2C(=O)N1CCN(C(=O)c2ccco2)CC1,i,16,·,-7,-9,3
O=C(CNC(=O)C12CC3CC(CC(C3)C1)C2)OCc1ccc(F)cc1Cl,i,-7,7,-1,16,-6
Fc1cccc(Cc2noc(CN3CCN(C4CCc5ccccc5C4)CC3)n2)c1 (stereo not drawn),i,-8,11,-10,72*,-26
CCC[C@@H](CN1CCC[C@H]1CN1C(N)=NC[C@@H]1Cc1ccccc1)N1C[C@@H]([C@H](C)CC)N(CCCC2CCCC2)C1=N,i,-14,1,-11,82*,-31
Cc1ccc(O)c([C@H](CCN(C(C)C)C(C)C)c2ccccc2)c1,+!,3,-4,-8,100*,-27
CCOC(=O)NC(=O)CSc1nc(C)cc(C(F)(F)F)c1C#N,+,31,-10,5,-11,7
CC(C(=O)Nc1ccc(S(=O)(=O)N2CCCC2)cc1)N1CCc2ccccc2C1 (stereo not drawn),i,12,-1,-7,101*,-28
CCOC(=O)c1ccc(NC(=S)NCCc2ccccc2F)cc1,i,8,7,0,61*,-20
CCN(CC)CCNC(=O)c1ccc(NC(=O)c2ccc(S(=O)(=O)N3CCCCCC3)cc2)cc1,i,20,2,-8,10,-11
COc1ccc(-c2sc3ccccc3c2-c2ccc(OCCN3CCCCC3)cc2)cc1,i,2,5,-4,-4,-1
COc1cc(NC(=O)COc2ccc(-n3cnnn3)cc2)cc(OC)c1OC,i,-7,-2,1,1,-2
C[C@@H]1CN([C@@H](C)CO)S(=O)(=O)c2ccc(Br)cc2O[C@H]1CN(C)C(=O)Cc1cccnc1,i,-7,·,-5,-2,2
COc1ccc(C(=S)N2CCOCC2)cc1OC(=O)c1cc(OC)c(OC)c(OC)c1,+,2,2,0,-9,9
CC/C(=C\c1ccc(N(C)C)cc1)c1ccncc1,i,67*,10,-7,24,-14
Oc1[nH]c2ccccc2c1C=NCC1CCCO1 (stereo not drawn),i,-2,-9,-4,4,4
Cc1cccc(OC(=O)CCN2C(=O)C3C4C=CC(C5CC45)C3C2=O)c1C (stereo not drawn),i,9,-7,-5,-11,11
Cc1c(N=c2scc(-c3ccccc3)n2C)c(=O)n(-c2ccccc2)n1C,i,-15,-6,-6,98*,-24
CCc1nc2ccccc2c(C(=O)OCC(=O)N(CCOC)c2c(N)n(Cc3ccccc3)c(=O)[nH]c2=O)c1C,i,41*,-9,-3,-17,12
COCCCNC(=O)C[C@@H]1C[C@@]2(C(=O)OC)CCCCC=C2N(Cc2ccc(Cl)cc2Cl)C1=O,i,-2,·,·,·,·
CCN(CC)C(=O)c1sc2nc(-c3cccs3)cc(-c3cccs3)c2c1N,+,0,0,-3,8,-2
COc1cccc(NC(=O)C(OC(=O)c2cnc(C)cn2)c2ccccc2)c1 (stereo not drawn),i,1,-11,-1,-18,6
COc1cccc(/C=N/NC(=O)C(=O)Nc2ccccc2OC(F)(F)C(F)F)c1O,+,7,9,-8,9,-8
O=C(N=C1N=C2C=CC(Br)=CN2Cc2ccccc21)c1ccc([N+](=O)[O-])cc1[N+](=O)[O-],i,60*,4,-4,-17,4
O=C(Nc1ccn(CCCN2CCN(c3ncccn3)CC2)c(=O)n1)OCc1ccccc1,i,-7,·,-12,22*,-19
CC(=O)C1=C(C)NC(SCC(=O)c2ccc(Cl)c(Cl)c2)=C(C#N)C1c1ccco1 (stereo not drawn),+,8,-14,-2,-22,-3
Cc1ccc(S(=O)(=O)N2CCN(C(=O)COC(=O)c3ccc(C(C)(C)C)cc3)CC2)c(C)c1,i,-1,-11,-2,-3,8
N#CC1=C(N)OC2=C(CC/C2=C\c2ccccc2Cl)C1c1ccccc1Cl (stereo not drawn),i,7,23,-3,7,-2

# Assay outcomes (PubChem)
